Compounds without any hit were thinned out: in the full panel of roughly 79,000, 15% have a hit. Unmarked numbers belong to inactive results. The source made the active and inactive calls. Cut-off read from the data, not from the text of the source: active = growth inhibition above about 70%; inactive = the rest.
Columns and labels:
[1] = NCI Yeast Anticancer Drug Screen. Data for the wt1 strain (AID 149);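 note: 0% = growth of vehicle-treated wt1 cultures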; conditions: S. cerevisiae wt1 strain (SPY 50644) growth inhibition, active compounds read high
In short: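 wt1 yeast, compound-treated; % growth inhibition vs vehicle control.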

[2] = NCI Yeast Anticancer Drug Screen. Data for the rad50EPP+ strain (AID 151);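 note: 0% = growth of vehicle-treated control cultures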; conditions: S. cerevisiae rad50 mutant strain, active compounds read high
In short: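 Yeast strain carrying rad50 alteration (rad50EPP+) exposed to compounds; growth inhibition measured relative to vehicle-treated controls.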

[3] = NCI Yeast Anticancer Drug Screen. Data for the mgt1 strain (AID 153); conditions: S. cerevisiae mgt1 mutant growth inhibition, active compounds read high
In short: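 Yeast mgt1 strain (DNA repair/cell-cycle alteration panel) exposed to compounds; growth inhibition measured relative to vehicle-treated controls.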

[4] = NCI Yeast Anticancer Drug Screen. Data for the rad50 strain (AID 155);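 note: 0% = growth of vehicle-only cultures of the same strain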; conditions: S. cerevisiae rad50 strain growth inhibition, active compounds read high
In short: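 Genetically altered yeast (DNA repair pathway); compound treatment; growth inhibition vs vehicle ctrl.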

[5] = NCI Yeast Anticancer Drug Screen. Data for the mec2-1 strain (AID 157); conditions: S. cerevisiae mec2-1 strain, active compounds read high
In short: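 mec2-1 yeast strain, carrying an alteration in DNA damage repair or cell cycle control, was exposed to compounds; growth inhibition was measured relative to vehicle-treated controls.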

[6] = NCI Yeast Anticancer Drug Screen. Data for the rad14 strain (AID 159);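 note: 0% = growth of vehicle-treated control cultures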; conditions: S. cerevisiae rad14 strain growth inhibition, active compounds read high
In short: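 Test compounds were applied to a repair-deficient yeast strain. Its growth was then compared with that of cultures given vehicle alone, and inhibition was expressed relative to those controls.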

[7] = NCI Yeast Anticancer Drug Screen. Data for the sgs1 mgt1 strain (AID 161);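 note: 0% = growth of cultures given vehicle only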; conditions: S. cerevisiae sgs1 mgt1 strain, active compounds read high
In short: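 Growth of a repair-deficient yeast mutant was monitored after compound treatment and expressed as inhibition relative to vehicle-treated cultures.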

[8] = NCI Yeast Anticancer Drug Screen. Data for the CLN2oe strain (AID 163);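 note: 0% = growth of vehicle-only control cultures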; conditions: S. cerevisiae CLN2oe strain, active compounds read high
In short: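 Yeast cells carrying a defined cell-cycle control alteration were exposed to test compounds. Growth inhibition was scored against vehicle-treated control cultures.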

[9] = NCI Yeast Anticancer Drug Screen. Data for the cln2 rad14 strain (AID 165);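 note: 0% = growth equal to vehicle treated cultures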; conditions: S. cerevisiae cln2 rad14 strain, active compounds read high
In short: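 Yeast carrying cln2 and rad14 alterations (cell cycle control and DNA damage repair) were exposed to compounds. Growth inhibition was measured against vehicle-treated controls.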

[10] = NCI Yeast Anticancer Drug Screen. Data for the bub3 strain (AID 167); conditions: S. cerevisiae bub3 mutant strain, active compounds read high
In short: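 Yeast carrying a defined mutation is treated with each compound, and growth is compared with that of vehicle-exposed cells to give inhibition.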

[11] = NCI Yeast Anticancer Drug Screen. Data for the wt2 strain (AID 169);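 note: 0% = growth of vehicle-treated yeast cultures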; conditions: S. cerevisiae wt2 strain growth inhibition, active compounds read high
In short: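 Yeast cells were exposed to test compounds, and growth inhibition was measured relative to vehicle-treated controls.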

[12] = NCI Yeast Anticancer Drug Screen. Data for the mlh1 strain (AID 171);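 note: 0% = growth of vehicle-treated control cultures of the same strain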; conditions: S. cerevisiae mlh1 strain growth inhibition, active compounds read high
In short: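 Yeast carrying a defined genetic alteration in DNA damage repair or cell cycle control were exposed to test compounds. Growth inhibition was measured relative to vehicle-treated controls.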

[13] = NCI Yeast Anticancer Drug Screen. Data for the sgs1 strain (AID 173);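 note: 0% = growth of vehicle-only control cultures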; conditions: S. cerevisiae sgs1 mutant, active compounds read high
In short: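 Yeast mutant strains carrying defined defects in DNA damage repair or cell cycle control were exposed to test compounds. Growth inhibition was scored against vehicle-treated controls.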

[14] = NCI Yeast Anticancer Drug Screen. Data for the mlh1 rad18 strain (AID 175); conditions: S. cerevisiae mlh1 rad18 strain growth inhibition, active compounds read high
In short: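 Growth inhibition of the yeast strain was measured after compound exposure and expressed relative to vehicle-treated controls. The strain carries defined defects in DNA damage repair.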

[15] = NCI Yeast Anticancer Drug Screen. Data for the rad18 strain (AID 177); conditions: S. cerevisiae rad18 mutant growth inhibition, active compounds read high
In short: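 Yeast carrying a defined DNA damage repair alteration were exposed to compounds. Growth inhibition was expressed relative to vehicle-treated controls.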

[16] = at 5.0 µM (retest, dose inferred, filed as 0.5)
[17] = at 50.0 µM (retest, dose inferred, filed as 5.0)

SMILES: CCc1c[n+]([O-])c(C)cc1[N+](=O)[O-]
- growth inhibition ([1]; at 1.2 µM): 0%
- growth inhibition ([1]; at 3.7 µM): -1%
- growth inhibition ([1]; at 11.0 µM): 0%
- growth inhibition ([1]; at 33.0 µM): -1%
- growth inhibition ([1]; at 100.0 µM): 13%
- growth inhibition ([2]; at 1.2 µM): -1%
- growth inhibition ([2]; at 3.7 µM): 6%
- growth inhibition ([2]; at 11.0 µM): 25%
- growth inhibition ([2]; at 33.0 µM): 55%
- growth inhibition ([2]; at 100.0 µM): 85% (active)
- growth inhibition ([3]; at 1.2 µM): -2%
- growth inhibition ([3]; at 3.7 µM): -2%
- growth inhibition ([3]; at 11.0 µM): -2%
- growth inhibition ([3]; at 33.0 µM): 17%
- growth inhibition ([3]; at 100.0 µM): 22%
- growth inhibition ([4]; at 1.2 µM): 1%
- growth inhibition ([4]; at 3.7 µM): 6%
- growth inhibition [4, 16]: 17%
- growth inhibition ([4]; at 11.0 µM): 18%
- growth inhibition ([4]; at 33.0 µM): 53%
- growth inhibition [4, 17]: 94% (active)
- growth inhibition ([4]; at 50.0 µM): 73.7% (active)
- growth inhibition ([4]; at 100.0 µM): 87% (active)
- growth inhibition ([5]; at 1.2 µM): -2%
- growth inhibition ([5]; at 3.7 µM): 1%
- growth inhibition [5, 16]: -6%
- growth inhibition ([5]; at 11.0 µM): 2%
- growth inhibition ([5]; at 33.0 µM): 27%
- growth inhibition [5, 17]: 77% (active)
- growth inhibition ([5]; at 50.0 µM): 14.9%
- growth inhibition ([5]; at 100.0 µM): 92% (active)
- growth inhibition ([6]; at 1.2 µM): 5%
- growth inhibition ([6]; at 3.7 µM): 12%
- growth inhibition ([6]; at 11.0 µM): 48%
- growth inhibition ([6]; at 33.0 µM): 94% (active)
- growth inhibition ([6]; at 100.0 µM): 98% (active)
- growth inhibition [7, 16]: 45%
- growth inhibition [7, 17]: 95% (active)
- growth inhibition ([7]; at 50.0 µM): 87.5% (active)
- growth inhibition ([8]; at 1.2 µM): -2%
- growth inhibition ([8]; at 3.7 µM): -4%
- growth inhibition ([8]; at 11.0 µM): -5%
- growth inhibition ([8]; at 33.0 µM): -14%
- growth inhibition ([8]; at 100.0 µM): -2%
- growth inhibition [9, 16]: 21%
- growth inhibition [9, 17]: 94% (active)
- growth inhibition ([9]; at 50.0 µM): 88.2% (active)
- growth inhibition ([10]; at 1.2 µM): -4%
- growth inhibition ([10]; at 3.7 µM): -8%
- growth inhibition [10, 16]: 8%
- growth inhibition ([10]; at 11.0 µM): -14%
- growth inhibition ([10]; at 33.0 µM): -20%
- growth inhibition [10, 17]: 52%
- growth inhibition ([10]; at 50.0 µM): -29.3%
- growth inhibition ([10]; at 100.0 µM): -2%
- growth inhibition ([11]; at 1.2 µM): 0%
- growth inhibition ([11]; at 3.7 µM): 0%
- growth inhibition ([11]; at 11.0 µM): 2%
- growth inhibition ([11]; at 33.0 µM): 5%
- growth inhibition ([11]; at 100.0 µM): 21%
- growth inhibition ([12]; at 1.2 µM): -1%
- growth inhibition ([12]; at 3.7 µM): -1%
- growth inhibition ([12]; at 11.0 µM): 3%
- growth inhibition ([12]; at 33.0 µM): 7%
- growth inhibition ([12]; at 100.0 µM): 29%
- growth inhibition ([13]; at 1.2 µM): 10%
- growth inhibition ([13]; at 3.7 µM): 31%
- growth inhibition ([13]; at 11.0 µM): 63%
- growth inhibition ([13]; at 33.0 µM): 85% (active)
- growth inhibition ([13]; at 100.0 µM): 93% (active)
- growth inhibition [14, 16]: 58%
- growth inhibition [14, 17]: 96% (active)
- growth inhibition ([14]; at 50.0 µM): 65.9%
- growth inhibition ([15]; at 1.2 µM): 56%
- growth inhibition ([15]; at 3.7 µM): 86% (active)
- growth inhibition ([15]; at 11.0 µM): 92% (active)
- growth inhibition ([15]; at 33.0 µM): 95% (active)
- growth inhibition ([15]; at 100.0 µM): 95% (active)

SMILES: COC(=O)CC1(O)C(/C=C/c2ccccc2)C(C(=O)OC)C(=O)C(C(=O)OC)C1C(=O)OC (stereo unspecified)
- growth inhibition ([1]; at 1.2 µM): 1%
- growth inhibition ([1]; at 3.7 µM): 1%
- growth inhibition ([1]; at 11.0 µM): 1%
- growth inhibition ([1]; at 33.0 µM): -1%
- growth inhibition ([1]; at 100.0 µM): -1%
- growth inhibition ([2]; at 1.2 µM): -7%
- growth inhibition ([2]; at 3.7 µM): -6%
- growth inhibition ([2]; at 11.0 µM): -7%
- growth inhibition ([2]; at 33.0 µM): -6%
- growth inhibition ([2]; at 100.0 µM): -16%
- growth inhibition ([3]; at 1.2 µM): -2%
- growth inhibition ([3]; at 3.7 µM): -3%
- growth inhibition ([3]; at 11.0 µM): -3%
- growth inhibition ([3]; at 33.0 µM): 13%
- growth inhibition ([3]; at 100.0 µM): 43%
- growth inhibition ([4]; at 1.2 µM): -1%
- growth inhibition ([4]; at 3.7 µM): -1%
- growth inhibition [4, 16]: -3%
- growth inhibition ([4]; at 11.0 µM): 2%
- growth inhibition ([4]; at 33.0 µM): 1%
- growth inhibition [4, 17]: 6%
- growth inhibition ([4]; at 50.0 µM): 38.9%
- growth inhibition ([4]; at 100.0 µM): 4%
- growth inhibition ([5]; at 1.2 µM): -3%
- growth inhibition ([5]; at 3.7 µM): -1%
- growth inhibition [5, 16]: 1%
- growth inhibition ([5]; at 11.0 µM): -4%
- growth inhibition ([5]; at 33.0 µM): -2%
- growth inhibition [5, 17]: 20%
- growth inhibition ([5]; at 50.0 µM): 50%
- growth inhibition ([5]; at 100.0 µM): 12%
- growth inhibition ([6]; at 1.2 µM): -4%
- growth inhibition ([6]; at 3.7 µM): -1%
- growth inhibition ([6]; at 11.0 µM): 0%
- growth inhibition ([6]; at 33.0 µM): 0%
- growth inhibition ([6]; at 100.0 µM): 2%
- growth inhibition [7, 16]: -1%
- growth inhibition [7, 17]: 23%
- growth inhibition ([7]; at 50.0 µM): 48%
- growth inhibition ([8]; at 1.2 µM): -2%
- growth inhibition ([8]; at 3.7 µM): 1%
- growth inhibition ([8]; at 11.0 µM): -2%
- growth inhibition ([8]; at 33.0 µM): -7%
- growth inhibition ([8]; at 100.0 µM): 39%
- growth inhibition [9, 16]: -18%
- growth inhibition [9, 17]: 44%
- growth inhibition ([9]; at 50.0 µM): -0.7%
- growth inhibition ([10]; at 1.2 µM): -4%
- growth inhibition ([10]; at 3.7 µM): -5%
- growth inhibition [10, 16]: -2%
- growth inhibition ([10]; at 11.0 µM): -2%
- growth inhibition ([10]; at 33.0 µM): -4%
- growth inhibition [10, 17]: 6%
- growth inhibition ([10]; at 50.0 µM): 74.2% (active)
- growth inhibition ([10]; at 100.0 µM): -5%
- growth inhibition ([11]; at 1.2 µM): -2%
- growth inhibition ([11]; at 3.7 µM): -2%
- growth inhibition ([11]; at 11.0 µM): 0%
- growth inhibition ([11]; at 33.0 µM): -1%
- growth inhibition ([11]; at 100.0 µM): 7%
- growth inhibition ([12]; at 1.2 µM): 1%
- growth inhibition ([12]; at 3.7 µM): -1%
- growth inhibition ([12]; at 11.0 µM): 0%
- growth inhibition ([12]; at 33.0 µM): 1%
- growth inhibition ([12]; at 100.0 µM): 5%
- growth inhibition ([13]; at 1.2 µM): -1%
- growth inhibition ([13]; at 3.7 µM): 1%
- growth inhibition ([13]; at 11.0 µM): 1%
- growth inhibition ([13]; at 33.0 µM): 4%
- growth inhibition ([13]; at 100.0 µM): 43%
- growth inhibition [14, 16]: 6%
- growth inhibition [14, 17]: 30%
- growth inhibition ([14]; at 50.0 µM): 85.3% (active)
- growth inhibition ([15]; at 1.2 µM): 0%
- growth inhibition ([15]; at 3.7 µM): -2%
- growth inhibition ([15]; at 11.0 µM): -4%
- growth inhibition ([15]; at 33.0 µM): 3%
- growth inhibition ([15]; at 100.0 µM): 4%
